From the supplement of paper PMC12669032
Unmarked numbers belong to inactive results.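 Rule for the calls: active = AUC reduced over 20% with Padj below 0.05 in at least 2 of 3 replicates; inactive = otherwise.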

Tests used:
Test in all cases: growth AUC relative to DMSO control (median of replicates) (fraction); higher = more growth (less inhibition), active = hit call of the paper
Settings in all cases: 20 µM; 24 h
Coprococcus comes = tested on: Coprococcus comes
Summary of the method: (§1)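 Gut bacterial monocultures in mGAM were treated with 20 µM compound (1% DMSO) and grown anaerobically at 37 °C in round-bottom 96-well plates from OD600 0.05. OD600 was read hourly for 24 h, with the minimum OD set to 0. Area under the growth curve was normalised to the plate median of solvent-only wells, or to row and column medians on the industrial chemical plate. Each value is the median of three biological replicates, each grown on a separate day.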

Escherichia coli ED1a = tested on: Escherichia coli ED1a
Summary of the method: as §1

Escherichia coli IAI1 = tested on: Escherichia coli IAI1
Summary of the method: as §1

Eubacterium rectale = tested on: Eubacterium rectale
Summary of the method: as §1

[1] = tested on: Fusobacterium nucleatum subsp. animalis
Summary of the method: as §1

Lactobacillus gasseri = tested on: Lactobacillus gasseri
Summary of the method: as §1

Lactobacillus paracasei = tested on: Lactobacillus paracasei
Summary of the method: as §1

Odoribacter splanchnicus = tested on: Odoribacter splanchnicus
Summary of the method: as §1

[2] = tested on: Parabacteroides distasonis
Summary of the method: as §1

Parabacteroides merdae = tested on: Parabacteroides merdae
Summary of the method: as §1

Roseburia intestinalis = tested on: Roseburia intestinalis
Summary of the method: as §1

Streptococcus salivarius = tested on: Streptococcus salivarius
Summary of the method: as §1

Compound: CCOP(=O)(NC(C)C)Oc1ccc(S(C)=O)c(C)c1 (centres undefined)
- growth AUC (Coprococcus comes): 1.04
- growth AUC (Escherichia coli ED1a): 1.03
- growth AUC (Escherichia coli IAI1): 1.04
- growth AUC (Eubacterium rectale): 1.05
- growth AUC [1]: 1.09
- growth AUC (Lactobacillus gasseri): 1.07
- growth AUC (Lactobacillus paracasei): 0.975
- growth AUC (Odoribacter splanchnicus): 1.01
- growth AUC [2]: 1.13
- growth AUC (Parabacteroides merdae): 1.05
- growth AUC (Roseburia intestinalis): 1.05
- growth AUC (Streptococcus salivarius): 1.05

Compound: CCCCc1c(C)nc(NCC)nc1OS(=O)(=O)N(C)C
- growth AUC (Coprococcus comes): 0.996
- growth AUC (Escherichia coli ED1a): 0.987
- growth AUC (Escherichia coli IAI1): 1.01
- growth AUC (Eubacterium rectale): 1.16
- growth AUC [1]: 0.968
- growth AUC (Lactobacillus gasseri): 0.931
- growth AUC (Lactobacillus paracasei): 0.987
- growth AUC (Odoribacter splanchnicus): 0.891
- growth AUC [2]: 0.598 (active)
- growth AUC (Parabacteroides merdae): 0.906
- growth AUC (Roseburia intestinalis): 1.03
- growth AUC (Streptococcus salivarius): 1.02

Compound: Clc1ccccc1-c1nnc(-c2ccccc2Cl)nn1
- growth AUC (Coprococcus comes): 0.911
- growth AUC (Escherichia coli ED1a): 0.99
- growth AUC (Escherichia coli IAI1): 0.978
- growth AUC (Eubacterium rectale): 0.997
- growth AUC [1]: 0.943
- growth AUC (Lactobacillus gasseri): 0.964
- growth AUC (Lactobacillus paracasei): 0.79
- growth AUC (Odoribacter splanchnicus): 0.887
- growth AUC [2]: 0.991
- growth AUC (Parabacteroides merdae): 1.03
- growth AUC (Roseburia intestinalis): 1.1
- growth AUC (Streptococcus salivarius): 0.984

Compound: CCCOCCN(C(=O)CCl)c1c(CC)cccc1CC
- growth AUC (Coprococcus comes): 0.988
- growth AUC (Escherichia coli ED1a): 0.963
- growth AUC (Escherichia coli IAI1): 0.985
- growth AUC (Eubacterium rectale): 1.02
- growth AUC [1]: 0.945
- growth AUC (Lactobacillus gasseri): 0.927
- growth AUC (Lactobacillus paracasei): 1.12
- growth AUC (Odoribacter splanchnicus): 1.02
- growth AUC [2]: 0.848
- growth AUC (Parabacteroides merdae): 0.942
- growth AUC (Roseburia intestinalis): 0.947
- growth AUC (Streptococcus salivarius): 0.952

Compound: CC(=O)O.NC(N)=NCCCCCCCCNCCCCCCCCN=C(N)N
- growth AUC (Coprococcus comes): 0.64 (active)
- growth AUC (Escherichia coli ED1a): 1
- growth AUC (Escherichia coli IAI1): 0.928
- growth AUC (Eubacterium rectale): 0.0294 (active)
- growth AUC [1]: 0.871
- growth AUC (Lactobacillus gasseri): 0.874
- growth AUC (Lactobacillus paracasei): 0.961
- growth AUC (Odoribacter splanchnicus): 0.0478 (active)
- growth AUC [2]: 0.132 (active)
- growth AUC (Parabacteroides merdae): 0.0209 (active)
- growth AUC (Roseburia intestinalis): 0.039 (active)
- growth AUC (Streptococcus salivarius): 0.474 (active)

Compound: COP(=O)(OC)OC(Br)C(Cl)(Cl)Br (centres undefined)
- growth AUC (Coprococcus comes): 0.976
- growth AUC (Escherichia coli ED1a): 0.991
- growth AUC (Escherichia coli IAI1): 1.02
- growth AUC (Eubacterium rectale): 0.915
- growth AUC [1]: 0.973
- growth AUC (Lactobacillus gasseri): 1.02
- growth AUC (Lactobacillus paracasei): 1.01
- growth AUC (Odoribacter splanchnicus): 0.937
- growth AUC [2]: 1.06
- growth AUC (Parabacteroides merdae): 1.01
- growth AUC (Roseburia intestinalis): 1.01
- growth AUC (Streptococcus salivarius): 0.956

Compound: Cc1cnc(C2=NC(C)(C(C)C)C(=O)N2)c(C(=O)O)c1 (centres undefined)
- growth AUC (Coprococcus comes): 1
- growth AUC (Escherichia coli ED1a): 0.999
- growth AUC (Escherichia coli IAI1): 1.01
- growth AUC (Eubacterium rectale): 0.985
- growth AUC [1]: 0.976
- growth AUC (Lactobacillus gasseri): 1.04
- growth AUC (Lactobacillus paracasei): 0.939
- growth AUC (Odoribacter splanchnicus): 0.953
- growth AUC [2]: 1.07
- growth AUC (Parabacteroides merdae): 1.02
- growth AUC (Roseburia intestinalis): 0.997
- growth AUC (Streptococcus salivarius): 1.03

Compound: CC(C)=CC1C(C(=O)OCc2cccc(Oc3ccccc3)c2)C1(C)C (mixture of isomers)
- growth AUC (Coprococcus comes): 0.992
- growth AUC (Escherichia coli ED1a): 0.975
- growth AUC (Escherichia coli IAI1): 0.974
- growth AUC (Eubacterium rectale): 1.06
- growth AUC [1]: 1.11
- growth AUC (Lactobacillus gasseri): 0.767
- growth AUC (Lactobacillus paracasei): 1.02
- growth AUC (Odoribacter splanchnicus): 1.03
- growth AUC [2]: 0.924
- growth AUC (Parabacteroides merdae): 0.956
- growth AUC (Roseburia intestinalis): 0.908
- growth AUC (Streptococcus salivarius): 0.951

Compound: CC(C)C1(C)N=C(c2nc3ccccc3cc2C(=O)O)NC1=O (centres undefined)
- growth AUC (Coprococcus comes): 1.01
- growth AUC (Escherichia coli ED1a): 0.985
- growth AUC (Escherichia coli IAI1): 0.983
- growth AUC (Eubacterium rectale): 0.965
- growth AUC [1]: 1.02
- growth AUC (Lactobacillus gasseri): 1.03
- growth AUC (Lactobacillus paracasei): 0.891
- growth AUC (Odoribacter splanchnicus): 0.908
- growth AUC [2]: 0.986
- growth AUC (Parabacteroides merdae): 0.997
- growth AUC (Roseburia intestinalis): 1.03
- growth AUC (Streptococcus salivarius): 0.935

Compound: N#Cc1sc2c(=O)c3ccccc3c(=O)c=2sc1C#N
- growth AUC (Coprococcus comes): 0.921
- growth AUC (Escherichia coli ED1a): 0.945
- growth AUC (Escherichia coli IAI1): 0.957
- growth AUC (Eubacterium rectale): 0.911
- growth AUC [1]: 0.881
- growth AUC (Lactobacillus gasseri): 1.01
- growth AUC (Lactobacillus paracasei): 0.875
- growth AUC (Odoribacter splanchnicus): 0.926
- growth AUC [2]: 0.928
- growth AUC (Parabacteroides merdae): 0.968
- growth AUC (Roseburia intestinalis): 1
- growth AUC (Streptococcus salivarius): 0.908

Compound: CN(C)c1nc(=O)n(C2CCCCC2)c(=O)n1C
- growth AUC (Coprococcus comes): 1.03
- growth AUC (Escherichia coli ED1a): 0.994
- growth AUC (Escherichia coli IAI1): 0.984
- growth AUC (Eubacterium rectale): 0.978
- growth AUC [1]: 1.11
- growth AUC (Lactobacillus gasseri): 1.01
- growth AUC (Lactobacillus paracasei): 0.943
- growth AUC (Odoribacter splanchnicus): 1.02
- growth AUC [2]: 1.03
- growth AUC (Parabacteroides merdae): 1.01
- growth AUC (Roseburia intestinalis): 1.02
- growth AUC (Streptococcus salivarius): 1.01

Compound: CC(=O)CC(c1ccco1)c1c(O)c2ccccc2oc1=O (centres undefined)
- growth AUC (Coprococcus comes): 1.01
- growth AUC (Escherichia coli ED1a): 0.994
- growth AUC (Escherichia coli IAI1): 0.987
- growth AUC (Eubacterium rectale): 0.985
- growth AUC [1]: 0.986
- growth AUC (Lactobacillus gasseri): 1.03
- growth AUC (Lactobacillus paracasei): 1.05
- growth AUC (Odoribacter splanchnicus): 0.978
- growth AUC [2]: 0.958
- growth AUC (Parabacteroides merdae): 1.01
- growth AUC (Roseburia intestinalis): 0.975
- growth AUC (Streptococcus salivarius): 0.989
